Laboratory results reported in PubChem BioAssay (Tox21).
Values joined by “and” are separate entries in the source; they are usually repeats but may differ in a detail not shown here. Equal entries are not always repeated. Records with an inconclusive call do not appear. Active and inactive are the calls of the source. Unless noted, calls follow the shape of the dose curve; as a rule, active = well fitted curve in the direction sought with a large enough effect in the repeat runs; inconclusive = weak or mixed curves; inactive = no such curve, though single readings can be large; an effect the other way counts as inactive or inconclusive.

How the values were obtained:
[1] = qHTS assay to identify small molecule agonists of H2AX (AID 1224845; active = well fitted activation curve with a large enough effect in the signal ratio in the repeat runs, not every such curve was filed as active; the % refers to the signal ratio; also: potency is read from the fitted curve at half-maximal effect); details: CHO-K1 phospho-H2AX Ser139 HTRF, 3 h; series mostly up to 154 µM
Method in brief: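 Wild-type CHO-K1 cells plated overnight, then exposed 3 hr at 37C to compounds at 15 concentrations (0.76% DMSO). Lysed, then HTRF anti-pH2AX(S139)-cryptate/anti-H2AX-d2 detection after 24 hr at room temperature; emissions 665 and 620 nm.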

[2] = qHTS assay to identify small molecule agonists of H2AX - cell viability counter screen (AID 1224847; calls by dose curve; also: nearly all actives have a fitted effect of over 30% in size; also: potency is read from the fitted curve at half-maximal effect; as to activity change, negative = cytotoxicity: top concentration of the series differs between compounds); details: CHO-K1 viability, CellTiter-Glo luminescence, 3 h; series mostly up to 154 µM
Method in brief: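 Cytotoxicity counter screen in wild-type CHO-K1 cells: a 3 hr compound treatment at 37C across 15 concentrations, followed by CellTiter-Glo luminescence to gauge viable cells.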

[3] = qHTS RealTime-Glo MT Cell Viability Assay in HepG2 cells - 24 hour (AID 1224867); details: RealTime-Glo luminescence; series mostly up to 76.8 µM; also: nearly all actives have a fitted effect of over 50% in size; also: potency is read from the fitted curve at half-maximal effect
Method in brief: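 HepG2 suspension premixed with RealTime-Glo reagents is plated at 600 cells per well and left 5 h at 37 C/5% CO2. Compounds in DMSO then go in, and bioluminescence reflecting viable cell number is recorded over 40 h.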

[4] = qHTS RealTime-Glo MT Cell Viability Assay in HEK293 cells - 32 hour (AID 1224868); details: RealTime-Glo luminescence; series mostly up to 76.8 µM; also: nearly all actives have a fitted effect of over 50% in size; also: potency is read from the fitted curve at half-maximal effect; as to activity change, negative = cytotoxic: top concentration of the series differs between compounds
Method in brief: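 Reads taken at 0, 8, 16, 24, 32 and 40 h from the same wells. HEK293 cells (600/well) carried RealTime-Glo reagents from seeding, with compound added after a 5 h settle at 37 C.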

[5] = qHTS RealTime-Glo MT Cell Viability Assay in HepG2 cells - 40 hour (AID 1224870); details: RealTime-Glo luminescence; series mostly up to 76.8 µM; also: nearly all actives have a fitted effect of over 50% in size; also: potency is read from the fitted curve at half-maximal effect
Method in brief: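 HepG2 cells mixed with RealTime-Glo MT reagents (NanoLuc plus cell-permeant prosubstrate) were seeded at 600 cells/well, incubated 5 h at 37 C/5% CO2, then pinned with compounds in DMSO; nonlytic luminescence tracked viability during 40 h treatment.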

[6] = qHTS assay to identify small molecule agonists of the estrogen related receptor (ERR) signaling pathway from Tox21 library (AID 1224849; calls by dose curve; also: nearly all actives have a fitted effect of over 15% in size); details: ERR reporter cell line, ONE-Glo luciferase, 18 h
Method in brief: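 Six hours post-seeding at 37 C/5% CO2, ERR cells receive DMSO-solubilised compounds; after 18 h at 37 C, ONE-Glo reagent is applied and luminescence recorded.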

[7] = A CellTox Green Cytotoxicity Assay to monitor cytotoxicity in HEK293 cells - 0 hour (AID 1224869); details: CellTox Green fluorescence; series mostly up to 76.8 µM; also: nearly all actives have a fitted effect of over 50% in size
Method in brief: (§1)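 Seeding of HEK293 cells together with cytotoxicity dye preceded a 5 h incubation at 37 C/5% CO2. Test compounds in DMSO were then added and fluorescence monitored across 40 h.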

[8] = A CellTox Green Cytotoxicity Assay to monitor cytotoxicity in HEK293 cells - 40 hour (AID 1224871); details: CellTox Green fluorescence; series mostly up to 76.8 µM; also: nearly all actives have a fitted effect of over 45% in size; also: potency is read from the fitted curve at half-maximal effect
Method in brief: as §1

[9] = qHTS assay to identify small molecule antagonists of the estrogen related receptor (ERR) signaling pathway from Tox21 library (AID 1224848); details: ERR reporter cell line, luciferase antagonist mode, 18 h; series mostly up to 92.4 µM; also: nearly all actives have a fitted effect of over 50% in size; also: potency is read from the fitted curve at half-maximal effect
Method in brief: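 Screening used an ERR reporter line supplied by NTP, exposed for 18 h at 37 C to library compounds delivered in DMSO. Signal was luciferase luminescence developed with ONE-Glo at room temperature for 30 min.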

[10] = qHTS assay to identify small molecule agonists of the hypoxia (HIF-1) signaling pathway (AID 1224846; active = well fitted activation curve with a large enough effect in the signal ratio in the repeat runs, not every such curve was filed as active; the % refers to the signal ratio); details: HRE-bla ME-180 cells, beta-lactamase ratio, 17 h; series mostly up to 76.8 µM
Method in brief: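 Hypoxia-pathway activation was scored as increased beta-lactamase from an HRE-controlled reporter in ME-180 cells; plated at 2,000 cells per well with 0.5% dialyzed FBS, they were exposed 17 hrs to compounds and then given CCF4-AM.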
% is scaled to controls: 0 for no effect and ±100 for the full control effect.

O=C(O)CN(CCN(CC(=O)O)CC(=O)O)CC(=O)O
active: Potency [1] 4.52 µM
inactive: activity change, negative = cytotoxicity [2] -5.08% [at 5.43 µM] | activity change, negative = cytotoxicity [3] 3.3% [at 2.72 µM] | activity change, negative = cytotoxic [4] 9.19% [at 2.72 µM] | activity change, negative = cytotoxic [5] 12.4% [at 2.72 µM]

CCCc1ccc(OCC(=O)N2CCN(C(=O)COc3ccc(CCC)cc3OC)CC2)c(OC)c1
inactive: Potency [1] | Potency [2] | activity change, positive = activation ([6]; at 42.5 µM (top of the series)) -21.5% | Potency [7] | Potency [5]
active: Potency [4] 8.49 µM

O=C1CCc2cc(OCCCCc3nnnn3C3CCCCC3)ccc2N1
inactive: Potency [1] | Potency [2] | Potency [3] | Potency [7] | Potency [5] | Potency [8]

CN1CCN2c3ccccc3Cc3ccccc3C2C1 (centres undefined)
inactive: Potency [1] | Potency [2] | Potency [9] | activity change, positive = activation ([6]; at 42.5 µM (top of the series)) -10.4% | Potency [3] | Potency [4] | Potency [7] | Potency [5] | Potency [8]

CC1(C)CCC[C@]2(C)[C@H]3CCO[C@]3(C)CC[C@@H]12
inactive: Potency [1] | Potency [2] | Potency [9] | activity change, positive = activation ([6]; at 92.4 µM (top of the series)) 5.7% | Potency [3] | Potency [5]

CC(=O)CC(=O)Nc1ccc(S(=O)(=O)O)cc1
inactive: Potency [1] | Potency [10] | Potency [3] | Potency [5] | Potency [8]

c1ccc(C(O[C@@H]2CCCN(CCc3ccc4c(c3)OCO4)C2)c2ccccc2)cc1
inactive: Potency [1] | Potency [10] | Potency [3] | Potency [5] | Potency [8]

CCCCCCCCCCCC(=O)OCC(C)OC(=O)CCCCC(=O)O (centres undefined)
inactive: Potency [1] | Potency [2] | Potency [9] | activity change, positive = activation ([6]; at 42.5 µM (top of the series)) -2.88% | Potency [3] | Potency [4] | Potency [7] | Potency [5] | Potency [8]

Cc1nc2n(c(=O)c1CCN1CCC(c3noc4cc(F)ccc34)CC1)CCCC2
active: Potency [4] 3.79 µM
inactive: Potency [1] | Potency [2] | Potency [3] | Potency [7] | Potency [5] | Potency [8]

CN1CCN(Cc2cc(-c3ccc4[nH]c(=O)oc4c3)co2)[C@@H](c2ccc(F)cc2)C1
inactive: Potency [1] | Potency [10]
active: Potency [4] 21.1 µM

CCC(C)n1ncn(-c2ccc(N3CCN(c4ccc(OC[C@H]5CO[C@](Cn6cncn6)(c6ccc(Cl)cc6Cl)O5)cc4)CC3)cc2)c1=O (some centres undefined)
inactive: Potency [1] | Potency [2] | Potency [7] | Potency [8]

CCCCCCCCCCCCCCCC[N+](C)(C)CC
active: Potency [2] 101 µM and 49.2 µM | Potency [9] 17.3 µM and 10.6 µM | Potency [3] 24.6 µM and 23.9 µM | Potency [4] 4.91 µM and 4.77 µM | Potency [5] 19.6 µM and 19 µM | Potency [8] 43.8 µM and 23.9 µM
inactive: Potency [1] | activity change, positive = activation ([6]; at 42.5 µM (top of the series)) -55.4% | activity change, positive = activation ([6]; at 92.4 µM (top of the series)) -72.7% | Potency [7]

Cc1cc(-n2nc3ccc(Cl)cc3n2)c(O)c(C(C)(C)C)c1
inactive: Potency [1] | Potency [2] | Potency [9] | activity change, positive = activation ([6]; at 42.5 µM (top of the series)) 2.34% | Potency [3] | Potency [7] | Potency [5] | Potency [8]

C=C(CC)C(=O)c1ccc(OCC(=O)O)c(Cl)c1Cl
inactive: Potency [1] | activity change, positive = activation ([6]; at 42.5 µM (top of the series)) -17.8% | activity change, positive = activation ([6]; at 92.4 µM (top of the series)) -55% | Potency [3] | Potency [7] | Potency [5] | Potency [8]
active: Potency [9] 68.1 µM

O=C(O)O
inactive: activity change, negative = cytotoxicity [2] -9.67% [at 14 µM] | activity, negative = inhibition [9] 10.7% [at 8.39 µM] | activity change, positive = activation ([6]; at 8.39 µM (top of the series)) 5.47% | activity change, negative = cytotoxicity [3] 3.08% [at 6.97 µM] | activity change, negative = cytotoxic [4] 0.187% [at 6.97 µM] | cytotoxicity [7] 2.74% [at 6.97 µM] | activity change, negative = cytotoxic [5] 19% [at 6.97 µM] | cytotoxicity increase [8] 4.75% [at 6.97 µM]
active: Potency [1] 4.88 µM

CCCCCCCCCCCCCC[N+](C)(C)C
active: Potency [2] 38.8 µM and 50.4 µM | Potency [9] 2.64 µM and 4.32 µM and 8.41 µM | Potency [3] 11.9 µM and 21.8 µM and 23.9 µM | Potency [5] 7.5 µM and 17.4 µM and 23.9 µM | Potency [8] 29.9 µM and 48.9 µM and 26.8 µM
inactive: Potency [1] | activity change, positive = activation ([6]; at 42.5 µM (top of the series)) -50% | activity change, positive = activation ([6]; at 92.4 µM (top of the series)) -78.5% and -74.4%

O=C(O)[C@H](O)[C@@H](O)[C@H](O[C@@H]1O[C@H](CO)[C@H](O)[C@H](O)[C@H]1O)[C@H](O)CO
inactive: Potency [1] | Potency [2] | Potency [3] | Potency [7] | Potency [5] | Potency [8]

CCC(C)(CCC(C)C)C(=O)[O][Sn]([CH3])([CH3])[O]C(=O)C(C)(CC)CCC(C)C (centres undefined)
inactive: Potency [1] | Potency [2] | activity change, positive = activation ([6]; at 92.4 µM (top of the series)) -20.9% | Potency [3] | Potency [7] | Potency [5] | Potency [8]

CCCCCCCCCCCCOCCOCCOCCOCCOCCOCCOCCOCCOCCO
inactive: Potency [1] | activity change, positive = activation ([6]; at 42.5 µM (top of the series)) -54.8% | Potency [7] | Potency [5]
active: Potency [2] 55.2 µM | Potency [9] 2.98 µM | Potency [4] 5.35 µM | Potency [8] 10.7 µM

Clc1ccnc(Cl)n1
inactive: Potency [1] | Potency [2] | Potency [9] | activity change, positive = activation ([6]; at 92.4 µM (top of the series)) -1.53% | Potency [3] | Potency [4] | Potency [7] | Potency [5] | Potency [8]

CCCCC/C=C\C/C=C\CCCCCCCC(=O)O
inactive: Potency [1] | Potency [2] | Potency [3] | Potency [7] | Potency [5] | Potency [8]
